Results filed as inconclusive are left out. Activity calls are given as the source filed them. The calls were made as follows, unless noted: active = hit-call score of the fitted dose curve at least 0.9, where 1 is the maximum; inactive = score below 0.9.
Columns and labels:
[1] = IUF_NPC5_oligodendrocyte_differentiation_120hr: Leibniz Research Institute for Environmental Medicine (IUF) 120-hour Oligodendrocyte Differentiation Assay (NPC5) (AID 2284304; active = hit-call score of the fitted dose curve at least 0.9, where 1 is the maximum;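 also: primary human fetal neural progenitor spheres plated to migrate and differentiate; share of O4-positive cells among Hoechst nuclei found by CNN image analysis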)
In short: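 After plating on poly-D-lysine/laminin, fetal-derived hNPC spheres differentiated for 120 h at 37C in compound-containing N2 medium, refreshed by half on day 3. O4 immunostaining over Hoechst nuclei in the migration zone gave oligodendrocyte percentage relative to DMSO.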

[2] = CCTE_Mundy_HCI_iCellGluta_NOG_NeuriteLength: CCTE's Neurite Outgrowth Assay in iCellGluta cells for Neurite Length, Mundy Lab (AID 2284318; active = hit-call score of the fitted dose curve at least 0.9, where 1 is the maximum)
In short: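 Automated high-content imaging of betaIII-tubulin (Alexa Fluor-488) and Hoechst-stained cells gave neurite length, normalized to the DMSO baseline.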

Caspase-3 (Homo sapiens) = Caspase-3 (Homo sapiens) (UniProt P42574); assay: NVS_ENZ_hCASP3: NovaScreen (NVS) Enzymatic Assay for human Caspase 3 (CASP3) (AID 2283139; active = hit-call score of the fitted dose curve at least 0.9, where 1 is the maximum)
In short: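 Recombinant human caspase-3 from E. coli with a fluorogenic substrate, read by fluorescence 1 h after dosing. Primary screen in duplicate at 25 uM. Actives (for example ≥30% inhibition) rerun as concentration-response up to 50 uM.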

[3] = biological target: human Phosphodiesterase 5 (PDE5), PDE5A (gene 8654) (UniProt O76074); assay: NVS_ENZ_hPDE5: NovaScreen (NVS) Enzymatic Assay for human Phosphodiesterase 5 (PDE5) (AID 2283194; active = hit-call score of the fitted dose curve at least 0.9, where 1 is the maximum)
In short: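 Recombinant human PDE5 with specific substrate, read 1 h after dosing by fluorescence with electrophoretic mobility-shift separation of substrate and product. Initial single-concentration duplicate screen at 25 uM, actives followed in concentration series; loss of activity versus DMSO.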

[4] = read-out: Tumor necrosis factor receptor superfamily member 6 (Homo sapiens) (UniProt P25445); assay: LTEA_HepaRG_FAS: Life Technologies and Expression Analysis (LTEA) Assay for Fas cell surface death receptor (FAS) using HepaRG (AID 2283447); details: mRNA level, 48 h; actives raise or lower the signal
In short: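 FAS transcript level was measured by TaqMan qRT-PCR against three housekeeping genes after 48 h chemical exposure. Cells were HepaRG, 0.5% DMSO vehicle, with a top concentration of 100 uM and half-log dilutions over eight points, in duplicate.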

[5] = read-out: Fatty acid synthase (Homo sapiens) (UniProt P49327); assay: LTEA_HepaRG_FASN: Life Technologies and Expression Analysis (LTEA) Assay for Fatty Acid Synthase (FASN) using HepaRG (AID 2283448); details: mRNA level, 48 h; actives raise or lower the signal
In short: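 Transcript-level assay: HepaRG liver cells are treated for 48 h across an eight-point range topping at 100 uM, and FASN mRNA, normalized to three housekeeping genes, is compared with DMSO controls in both directions.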

[6] = read-out: Cyclin D2 (CCND2), CCND2 (gene 894); assay: LTEA_HepaRG_CCND2: Life Technologies and Expression Analysis (LTEA) Assay for Cyclin D2 (CCND2) using HepaRG (AID 2283449); details: mRNA level, 48 h; actives raise or lower the signal
In short: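 Read-out is CCND2 mRNA level measured by qRT-PCR in human HepaRG liver cells and normalised to three housekeeping genes. Chemicals were applied for 48 h at up to 100 uM, with gain or loss fitted relative to 0.5% DMSO.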

[7] = read-out: Cyclin Dependent Kinase Inhibitor 1A (CDKN1A), CDKN1A (gene 1026); assay: LTEA_HepaRG_CDKN1A: Life Technologies and Expression Analysis (LTEA) Assay for Cyclin Dependent Kinase Inhibitor 1A (CDKN1A) using HepaRG (AID 2283450); details: mRNA level, 48 h; actives raise or lower the signal
In short: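 Gain or loss of CDKN1A transcript is scored by bidirectional fitting against 0.5% DMSO vehicle. Human HepaRG cultures receive chemicals for 48 h across an 8-point series peaking at 100 uM; expression comes from qRT-PCR.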

[8] = read-out: Cyclin D1 (CCND1), CCND1 (gene 595); assay: LTEA_HepaRG_CCND1: Life Technologies and Expression Analysis (LTEA) Assay for Cyclin D1 (CCND1) using HepaRG (AID 2283451); details: mRNA level, 48 h; actives raise or lower the signal
In short: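 Expression change is measured by qRT-PCR in HepaRG cells after 48 h treatment across eight concentrations topping at 100 uM, with duplicate wells and DMSO (0.5%) serving as baseline for bidirectional fitting.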

[9] = read-out: catalase (CAT), CAT (gene 847); assay: LTEA_HepaRG_CAT: Life Technologies and Expression Analysis (LTEA) Assay for catalase (CAT) using HepaRG (AID 2283452); details: mRNA level, 48 h; actives raise or lower the signal
In short: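 Expression of CAT was quantified by TaqMan qRT-PCR with ACTB/GAPDH/POLR2A normalization after 48 h chemical exposure of HepaRG. Eight-point half-log series, top 100 uM, in 0.5% DMSO; gain or loss fitted against vehicle.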

[10] = read-out: flavin-containing dimethylaniline monooxygenases 3 (FMO3), FMO3 (gene 2328); assay: LTEA_HepaRG_FMO3: Life Technologies and Expression Analysis (LTEA) Assay for flavin-containing dimethylaniline monooxygenases 3 (FMO3) using HepaRG (AID 2283453); details: mRNA level, 48 h; actives raise or lower the signal
In short: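 HepaRG, 48 h exposure, 8-pt half-log series from 100 uM, 0.5% DMSO vehicle, duplicates; FMO3 transcript by Fluidigm TaqMan qRT-PCR, housekeeping-normalized; gain/loss fit vs DMSO.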

[11] = read-out: Cytochrome P450 (CYP1A1), CYP1A1 (gene 1543); assay: LTEA_HepaRG_CYP1A1: Life Technologies and Expression Analysis (LTEA) Assay for Cytochrome P450 (CYP1A1) using HepaRG (AID 2283454); details: mRNA level, 48 h; actives raise or lower the signal
In short: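 Using HepaRG cultures with 0.5% DMSO as vehicle, eight-concentration exposures (max 100 uM) lasted 48 h. Transcript levels were measured by TaqMan qRT-PCR and normalized to ACTB, GAPDH and POLR2A.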

[12] = read-out: CFLAR gene, CFLAR (gene 8837); assay: LTEA_HepaRG_CFLAR: Life Technologies and Expression Analysis (LTEA) Assay for CFLAR gene using HepaRG (AID 2283455); details: mRNA level, 48 h; actives raise or lower the signal
In short: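 HepaRG, 48 h exposure, 8-pt conc-response (100 uM top, half-log), 0.5% DMSO vehicle, duplicates. CFLAR expression by qRT-PCR; ACTB/GAPDH/POLR2A normalization; gain or loss fit vs DMSO baseline.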

[13] = read-out: Forkhead box O1 (FOXO1), FOXO1 (gene 2308); assay: LTEA_HepaRG_FOXO1: Life Technologies and Expression Analysis (LTEA) Assay for Forkhead box O1 (FOXO1) using HepaRG (AID 2283456); details: mRNA level, 48 h; actives raise or lower the signal
In short: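 Readout is FOXO1 transcript level by multiplexed qRT-PCR against three housekeeping genes, curve-fitted in both directions relative to 0.5% DMSO vehicle. Human HepaRG cultures received chemicals for 48 h, up to 100 uM in half-log steps.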

[14] = read-out: growth arrest and DNA damage 45 (GADD45A), GADD45A (gene 1647); assay: LTEA_HepaRG_GADD45A: Life Technologies and Expression Analysis (LTEA) Assay for growth arrest and DNA damage 45 (GADD45A) using HepaRG (AID 2283458); details: mRNA level, 48 h; actives raise or lower the signal
In short: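 Human HepaRG liver cells are treated in duplicate for 48 h with chemicals in 0.5% DMSO, highest concentration 100 uM. Expression is read by qRT-PCR and analyzed in both directions against vehicle.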

[15] = read-out: Forkhead box O3 (FOXO3), FOXO3 (gene 2309); assay: LTEA_HepaRG_FOXO3: Life Technologies and Expression Analysis (LTEA) Assay for Forkhead box O3 (FOXO3) using HepaRG (AID 2283459); details: mRNA level, 48 h; actives raise or lower the signal
In short: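 HepaRG, 48 h post-dose; 8 conc., half-log from 100 uM, 0.5% DMSO, duplicates; serum-free induction medium. Readout: FOXO3 mRNA, TaqMan qRT-PCR, housekeeping-normalized. Bidirectional curve fit vs DMSO baseline.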

[16] = read-out: ABC Transporter (ABCB1), ABCB1 (gene 5243); assay: LTEA_HepaRG_ABCB1: Life Technologies and Expression Analysis (LTEA) Assay for ABC Transporter (ABCB1) using HepaRG (AID 2283460); details: mRNA level, 48 h; actives raise or lower the signal
In short: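 Expression of ABCB1 was quantified by qRT-PCR against three housekeeping genes after human HepaRG cultures received test chemicals for 48 hours. Concentrations spanned eight half-log steps topping at 100 uM in 0.5% DMSO; gain or loss of signal was fitted relative to vehicle.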

[17] = read-out: growth arrest and DNA damage 45 (GADD45B), GADD45B (gene 4616); assay: LTEA_HepaRG_GADD45B: Life Technologies and Expression Analysis (LTEA) Assay for growth arrest and DNA damage 45 (GADD45B) using HepaRG (AID 2283461); details: mRNA level, 48 h; actives raise or lower the signal
In short: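 Human HepaRG monolayers receive chemicals for 48 h at eight half-log concentrations, highest 100 uM, in 0.5% DMSO. Expression is measured by TaqMan qRT-PCR and normalized to ACTB, GAPDH and POLR2A.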

[18] = read-out: ABC Transporter (ABCC3), ABCC3 (gene 8714); assay: LTEA_HepaRG_ABCC3: Life Technologies and Expression Analysis (LTEA) Assay for ABC Transporter (ABCC3) using HepaRG (AID 2283462); details: mRNA level, 48 h; actives raise or lower the signal
In short: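 Transcriptional change of ABCC3 in HepaRG after 48 h treatment, determined by qRT-PCR normalized to endogenous controls. Concentrations spanned eight half-log steps to 100 uM in 0.5% DMSO.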

[19] = read-out: ABC Transporter (ABCB11), ABCB11 (gene 8647); assay: LTEA_HepaRG_ABCB11: Life Technologies and Expression Analysis (LTEA) Assay for ABC Transporter (ABCB11) using HepaRG (AID 2283463); details: mRNA level, 48 h; actives raise or lower the signal
In short: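 ABCB11 transcript levels are read by Fluidigm TaqMan qRT-PCR after 48 h chemical treatment of human HepaRG cells. Concentrations span 100 uM downward in half-log steps with 0.5% DMSO; gain or loss is fitted against DMSO controls.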

Fatty acid synthase (Homo sapiens), sequence (P49327 whole entry, looked up): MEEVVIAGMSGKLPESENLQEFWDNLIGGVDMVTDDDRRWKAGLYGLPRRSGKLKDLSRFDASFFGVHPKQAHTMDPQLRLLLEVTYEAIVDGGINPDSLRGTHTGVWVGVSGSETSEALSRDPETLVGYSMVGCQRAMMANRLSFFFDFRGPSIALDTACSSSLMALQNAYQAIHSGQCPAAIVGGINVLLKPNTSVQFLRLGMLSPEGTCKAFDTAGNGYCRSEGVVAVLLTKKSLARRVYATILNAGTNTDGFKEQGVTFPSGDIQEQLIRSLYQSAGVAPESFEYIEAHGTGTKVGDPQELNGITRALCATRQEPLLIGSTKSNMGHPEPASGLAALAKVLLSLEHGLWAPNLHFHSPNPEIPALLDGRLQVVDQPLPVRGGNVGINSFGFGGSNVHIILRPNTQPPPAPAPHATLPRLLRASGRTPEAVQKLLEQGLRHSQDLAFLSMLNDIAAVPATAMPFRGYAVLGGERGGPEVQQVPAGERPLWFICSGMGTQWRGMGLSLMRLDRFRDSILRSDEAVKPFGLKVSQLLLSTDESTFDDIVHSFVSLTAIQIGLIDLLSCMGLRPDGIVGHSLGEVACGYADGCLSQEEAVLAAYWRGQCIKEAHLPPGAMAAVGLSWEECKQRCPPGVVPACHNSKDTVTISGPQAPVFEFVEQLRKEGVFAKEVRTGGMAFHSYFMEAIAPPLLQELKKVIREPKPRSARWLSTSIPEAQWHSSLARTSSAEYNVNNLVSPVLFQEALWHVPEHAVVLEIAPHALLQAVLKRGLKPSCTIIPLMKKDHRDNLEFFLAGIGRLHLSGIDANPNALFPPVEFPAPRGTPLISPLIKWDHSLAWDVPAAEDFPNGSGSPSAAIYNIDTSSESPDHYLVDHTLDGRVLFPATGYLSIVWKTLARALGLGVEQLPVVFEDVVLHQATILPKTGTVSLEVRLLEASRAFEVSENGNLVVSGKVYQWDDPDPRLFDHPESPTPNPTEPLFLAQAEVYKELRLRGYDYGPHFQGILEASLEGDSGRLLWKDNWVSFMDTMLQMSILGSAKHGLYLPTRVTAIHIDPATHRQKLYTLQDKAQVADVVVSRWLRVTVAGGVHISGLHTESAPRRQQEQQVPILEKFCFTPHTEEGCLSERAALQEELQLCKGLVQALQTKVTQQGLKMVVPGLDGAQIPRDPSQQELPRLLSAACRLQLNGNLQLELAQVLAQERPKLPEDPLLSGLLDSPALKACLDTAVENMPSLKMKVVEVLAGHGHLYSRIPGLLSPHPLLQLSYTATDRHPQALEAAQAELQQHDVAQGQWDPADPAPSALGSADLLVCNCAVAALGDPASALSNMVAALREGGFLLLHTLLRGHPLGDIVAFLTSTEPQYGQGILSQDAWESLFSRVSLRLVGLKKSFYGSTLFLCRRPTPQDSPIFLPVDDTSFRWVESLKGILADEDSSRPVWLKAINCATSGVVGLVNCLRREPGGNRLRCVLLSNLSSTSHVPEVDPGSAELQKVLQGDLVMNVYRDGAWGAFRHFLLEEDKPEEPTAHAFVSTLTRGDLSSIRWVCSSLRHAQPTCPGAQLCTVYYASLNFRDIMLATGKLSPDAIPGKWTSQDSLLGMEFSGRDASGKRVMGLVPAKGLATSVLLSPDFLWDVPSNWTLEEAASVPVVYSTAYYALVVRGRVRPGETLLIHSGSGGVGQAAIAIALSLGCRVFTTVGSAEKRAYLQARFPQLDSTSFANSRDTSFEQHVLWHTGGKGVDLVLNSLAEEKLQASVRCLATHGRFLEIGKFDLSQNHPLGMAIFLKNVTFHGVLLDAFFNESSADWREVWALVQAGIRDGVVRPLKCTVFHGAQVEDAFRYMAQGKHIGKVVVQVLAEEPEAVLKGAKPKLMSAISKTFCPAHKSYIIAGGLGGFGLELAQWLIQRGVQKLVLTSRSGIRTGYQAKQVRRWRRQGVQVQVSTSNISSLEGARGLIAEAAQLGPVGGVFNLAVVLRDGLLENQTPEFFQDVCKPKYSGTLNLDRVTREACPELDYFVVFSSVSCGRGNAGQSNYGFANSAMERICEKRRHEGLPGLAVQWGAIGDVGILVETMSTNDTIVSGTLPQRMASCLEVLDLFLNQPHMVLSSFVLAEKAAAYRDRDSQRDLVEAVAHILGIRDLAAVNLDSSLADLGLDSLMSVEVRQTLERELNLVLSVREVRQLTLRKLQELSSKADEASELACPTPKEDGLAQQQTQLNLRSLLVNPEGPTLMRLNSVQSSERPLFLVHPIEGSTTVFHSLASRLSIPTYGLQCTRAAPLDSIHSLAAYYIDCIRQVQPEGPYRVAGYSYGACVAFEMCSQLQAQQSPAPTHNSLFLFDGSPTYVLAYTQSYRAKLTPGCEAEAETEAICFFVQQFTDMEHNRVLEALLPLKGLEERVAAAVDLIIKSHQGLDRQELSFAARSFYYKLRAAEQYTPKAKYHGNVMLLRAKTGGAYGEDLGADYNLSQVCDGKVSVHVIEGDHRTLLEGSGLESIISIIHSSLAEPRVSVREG
Caspase-3 (Homo sapiens), sequence (P42574 whole entry, looked up): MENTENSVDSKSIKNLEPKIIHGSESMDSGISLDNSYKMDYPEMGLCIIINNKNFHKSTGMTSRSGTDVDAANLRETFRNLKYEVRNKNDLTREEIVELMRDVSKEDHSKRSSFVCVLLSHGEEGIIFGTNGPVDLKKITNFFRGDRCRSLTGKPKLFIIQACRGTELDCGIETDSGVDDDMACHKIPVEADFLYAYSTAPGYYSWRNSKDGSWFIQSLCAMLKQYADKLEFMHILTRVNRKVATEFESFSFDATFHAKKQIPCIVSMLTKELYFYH

NC(N)=Nc1nc(CSCCC(N)=NS(N)(=O)=O)cs1
outcome [1]: inactive
outcome [2]: inactive

CCC(C)=NO
outcome (Caspase-3 (Homo sapiens)): inactive
outcome [3]: inactive
outcome [4]: inactive
outcome [5]: inactive
outcome [6]: inactive
outcome [7]: inactive
outcome [8]: inactive
outcome [9]: inactive
outcome [10]: inactive
AC50 [11]: 49.8 µM (active)
outcome [12]: inactive
outcome [13]: inactive
outcome [14]: inactive
outcome [15]: inactive
outcome [16]: inactive
outcome [17]: inactive
outcome [18]: inactive
outcome [19]: inactive

— PubChem BioAssay (EPA / NIEHS)
